Where “and” joins values, the source holds several entries; their conditions need not be identical. Identical values can stand only once. About 79,000 compounds went through this panel and 15% of them were active in at least one assay; those are over-represented in the sample as a whole. Rule as the data show it: active = growth inhibition above about 70%; inactive = the rest.
Legend:
[1] = NCI Yeast Anticancer Drug Screen. Data for the rad50 strain (AID 155);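 also: 0% = growth of vehicle-only cultures of the same strain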; details: S. cerevisiae rad50 strain growth inhibition, stronger effect = higher value; at 50.0 µM unless noted
Summary of the method: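 Compounds were tested on a yeast strain with an engineered DNA damage repair alteration; the reported value is growth inhibition normalised to vehicle treatment.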

[2] = NCI Yeast Anticancer Drug Screen. Data for the mec2-1 strain (AID 157); details: S. cerevisiae mec2-1 strain, stronger effect = higher value; at 50.0 µM unless noted
Summary of the method: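 Growth inhibition is read against vehicle-treated controls after compound exposure of the mec2-1 yeast strain, which is defective in DNA damage repair or cell cycle control.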

[3] = NCI Yeast Anticancer Drug Screen. Data for the sgs1 mgt1 strain (AID 161);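 also: 0% = growth of cultures given vehicle only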; details: S. cerevisiae sgs1 mgt1 strain, stronger effect = higher value; at 50.0 µM unless noted
Summary of the method: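 Percent growth inhibition was derived by comparing compound-exposed mutant yeast with vehicle-exposed cultures. The strain carries alterations in DNA damage repair.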

[4] = NCI Yeast Anticancer Drug Screen. Data for the bub3 strain (AID 167); details: S. cerevisiae bub3 mutant strain, stronger effect = higher value; at 50.0 µM unless noted
Summary of the method: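 Growth of a checkpoint-deficient yeast mutant is measured after compound exposure. Values represent inhibition relative to vehicle.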

[5] = NCI Yeast Anticancer Drug Screen. Data for the mlh1 rad18 strain (AID 175); details: S. cerevisiae mlh1 rad18 strain growth inhibition, stronger effect = higher value; at 50.0 µM unless noted
Summary of the method: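 Cells of a genetically altered yeast strain, deficient in DNA damage repair, were treated with compound. Their growth was then compared with that of vehicle-treated cultures to give inhibition.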

[6] = NCI Yeast Anticancer Drug Screen. Data for the cln2 rad14 strain (AID 165);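 also: 0% = growth equal to vehicle treated cultures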; details: S. cerevisiae cln2 rad14 strain, stronger effect = higher value; at 50.0 µM unless noted
Summary of the method: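 Growth inhibition, relative to vehicle-treated controls, is the read-out. The test organism is a yeast strain with defined genetic alterations, cln2 rad14.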

Measured: growth inhibition

N#CCCN1CCCC(=O)NC1=O
inactive: [1] 4.4% | [2] -14.4% | [3] -5.35% | [4] -7.4% | [5] -15.4%

O=C1C2=C(C(=O)C3=C1C1CCC3C1)C1CCC2C1
inactive: [1] 4.1% | [2] -34.1% | [3] -11.7% | [4] -5.25% | [5] 0.7%

O=C(/C(=C/c1ccccc1)c1ccccc1)N1c2ccccc2CC1c1c[nH]c2ccccc12 (stereo not drawn)
inactive: [1] 17.4% | [2] 15.2% | [3] -10.9% | [4] 3.3% | [5] 23.8%

O=C1NC(=S)N/C1=C\c1ccc(Cl)cc1
inactive: [1] -5.75% | [2] -4.8% | [3] 15% | [4] -9.3% | [5] -39.7%

S=C(S)Nc1cccc2ccccc12
inactive: [1] -14.4% and 11.2% | [2] -13.9% and -10.2% | [5] -16.2% and 14.3%

Cc1ccc(S(=O)(=O)c2c3[nH]c4ccccc4nc3n3c2nc2ccccc23)cc1
inactive: [1] -14.2% | [2] -45.5% | [3] -19.2% | [4] -26.8% | [5] -14.3%

Cc1ccc(C(=O)CC(Sc2ccccc2N)c2c(Cl)cccc2Cl)c(C)c1 (stereo not drawn)
inactive: [1] -7.4% | [2] -26.4% | [3] 3.8% | [4] -11.1% | [5] -16.5%

CCSC(=O)C(F)(F)F
inactive: [1] -9.95% | [2] -47.9% | [3] -51.4% | [4] -18.1% | [5] -25.6%

Cc1ccc(S(=O)(=O)CCC#N)cc1
inactive: [1] 0.25% | [2] 8.2% | [3] -5.65% | [4] -8.2% | [5] -11.7%

C=CCSCc1ccccc1
inactive: [1] 4.55% | [2] 2.95% | [3] -13.6% | [4] -2.15% | [5] 19.7%

[N-]=[N+]=Nc1ccc2nc(N)nc(N)c2c1
inactive: [1] -4.25% | [2] 5.7% | [3] 2.85% | [4] -7.45% | [5] -5.2%

Cn1c([N+](=O)[O-])cnc1CSc1nc(-c2ccccc2)no1
inactive: [1] 17.9% | [2] 1.8% | [3] 33.8% | [4] 5.25% | [5] 33.1%

C[n+]1c(SCC(=O)O)sc2ccccc21
inactive: [1] -28.8% and 1.2% | [2] -46.3% and 10.1% | [3] 3.7% and 19.6% | [4] -26.6% and 34.2% | [5] 5.7% and 22.9%

COC(=O)CN(CC(=O)NCCCBr)C1CCCCC1N(CC(=O)OC)CC(=O)OC (stereo not drawn)
inactive: [1] -23.9% | [2] -17.1% | [3] 10.2% | [4] -26.9% | [5] -22.7%

CC(=O)NC(C(=O)O)C(C)C (stereo not drawn)
inactive: [1] 6.4% | [2] -0.75% | [3] -4.55% | [4] 0.85% | [5] 6.7%

Nc1c(F)c(F)c(N=Nc2ccccc2)c(F)c1F
inactive: [1] 5.2% | [2] 7.1% | [3] 3.8% | [4] 24.4% | [5] -17.1%

Cc1ccc([N+](=O)[O-])cc1NC(=O)/C(=N/NC(=S)NN)C1SC(=S)NC1=O (stereo not drawn)
inactive: [1] 19.4% | [2] -12.1% | [3] 12.2% | [4] -19.6% | [5] -8.75%

c1ccc(CC2=NCCO2)cc1
inactive: [1] -5.55% | [2] 2.25% | [3] -3.3% | [4] 3.85% | [5] -25.9%

CC(=O)NC(C)c1ccccc1 (stereo not drawn)
inactive: [1] -4.75% | [2] 40.1% | [3] 15.3% | [4] -1.55% | [5] 3.3%

Oc1ccc2ccccc2c1/C=C/c1ccc2c(Br)cc(Br)c(O)c2n1
inactive: [1] 60.6% | [2] 41.1% | [3] 28.7% | [4] 64.9% | [5] 65.3%

Cc1ccc(C2=NN(c3ccccc3)C(c3ccccc3)C2NC2CCCCC2)cc1 (stereo not drawn)
inactive: [1] 41.1% | [2] -12.3% | [3] 19.6% | [4] 0.5% | [5] 10.3%

CCN(CC)C(=S)SCC(=O)Nc1nc2c(s1)CCCC2
inactive: [1] -9.25% | [2] -1.25% | [3] -34.2% | [4] 11.3% | [5] 6.9%

Cc1cc(C)c2c(c1)CC(C)(C)CC2=O
inactive: [1] 4% | [2] -7.95% | [3] -1.1% | [4] -4.55% | [5] -2.6%

CCCCCC(Br)C(Br)CC(Br)C(Br)CC(Br)C(Br)CCCCC(=O)O (stereo not drawn)
inactive: [1] 11.2% | [2] -5.8% | [3] 9.6% | [4] -0.7% | [5] 22.6%

C(/C=N/NC1=NCCN1)=N\NC1=NCCN1
inactive: [1] 42% | [2] 18.1% | [3] 28.4% | [4] 36.6% | [5] 41.5%

O=C(Cc1ccccc1)NCCCN(CCCCN(CCCNC(=O)Cc1ccccc1)C(=O)OCc1ccccc1)C(=O)OCc1ccccc1
inactive: [1] -11.9% | [3] -2.7% | [6] -7.4% | [4] -0.85% | [5] -27.6%

CCCCCCCCCCCCSCCSCCCCCCCCCCCC
inactive: [1] 9.85% | [3] 4.9% | [6] -26.8% | [4] -29.4% | [5] 1.3%

Cn1c(=O)c2[nH]c(Nc3cccc(Cl)c3)nc2n(C)c1=O
inactive: [1] -26.3% | [3] -18.8% | [6] -13.2% | [4] -1.85% | [5] 17.1%

CN(C)Cc1cc(-c2c(Cl)cccc2Cl)no1
inactive: [1] -18.8% | [3] -10.4% | [6] 4% | [4] 7.1% | [5] -13.6%

CC1(c2ccccc2)C(=O)c2ccccc2-c2ccccc21 (stereo not drawn)
inactive: [1] 63.5% | [3] 63.8% | [6] 3.45% | [4] 24.7% | [5] 24%

O=C(C(/C=N/C(=S)NC1C(=O)Nc2ccccc21)=C(/O)c1ccccc1)c1ccccc1 (stereo not drawn)
inactive: [1] 9.6% | [3] 16.9% | [6] 27.5% | [4] 21.7% | [5] -9.4%

CN1C(=O)C/C(=C/[N+](=O)[O-])c2ccccc21
inactive: [1] 3.5% | [3] 4.2% | [6] 8.05% | [4] 3.3% | [5] -18.9%

Nc1ncnc2c1c(-c1nnc(-c3ccccc3)c(-c3ccccc3)n1)cn2C1OC(CO)C(O)C1O (stereo not drawn)
inactive: [1] 44.1% | [3] 38% | [6] -13.3% | [4] -4.25% | [5] 9.9%

CCOc1ccc(N=Cc2ccc3cc(C)ccc3n2)cc1
inactive: [1] -9.95% | [3] -2.4% | [6] 12.2% | [4] -1.8% | [5] -19.9%

C#CCSC(=S)NNc1ccccc1
inactive: [1] 33.1% | [3] 33.1% | [6] 6.2% | [4] 60.8% | [5] 24.8%

CC1(C)CCC2=C(O1)C(=O)c1ccccc1C2=O
inactive: [1] 13.8% | [3] 29.6% | [6] 3.35% | [4] 35.8% | [5] 18%

CCc1cccc(C(C)C)c1NC(=O)C(=O)Nn1c(=S)[nH]c2ccccc2c1=O
inactive: [1] -7.15% | [3] -10.2% | [6] 2.75% | [4] -17.2% | [5] -12.6%

CCN1CCCC(C(=O)O)(c2ccccc2)CC1 (stereo not drawn)
inactive: [1] 1.75% | [3] -6.2% | [6] -39% | [4] -1.15% | [5] 2%

O=C(c1ccc(-c2ccccc2)cc1)C(O)c1ccc(-c2ccccc2)cc1 (stereo not drawn)
inactive: [1] 7.55% | [3] 2.65% | [6] -5.35% | [4] 1.2% | [5] 4.65%

C#CCC(C(=O)OC)N(CC)CC (stereo not drawn)
inactive: [1] 25.6% | [3] 41.4% | [6] 0.55% | [4] 46.1% | [5] 33.7%

CCCCC/C(=N\c1nc[nH]c1C(N)=O)OCC
inactive: [1] -29.9% | [3] -37.9% | [6] -7.1% | [4] -27.8% | [5] -25.6%
